# Assay outcomes as filed in PubChem BioAssay.
# MITF inh: blocks MITF activity; TRPM1 promoter luciferase, luminescence, 24 h; inhibition, % (concentration not given with the values); 37,000 tested, 0.28% active; in the data active = inhibition above about 85%; inconclusive = no clear call, values can overlap the other calls; inactive = below about 68%;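 also: human melanocyte line stably carrying TRPM1 promoter luciferase reporter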
# Hedgehog inh: blocks Sonic Hedgehog signaling. Shh-LIGHT2 Gli-luciferase reporter, 30 h. inhibition, % (test concentration not listed). 22,000 tested, 2.1% active. AID 2313;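 active = mean inhibition across valid replicates above about 65%, limit read from the data; inconclusive = mean under the limit, yet half or more replicates past it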;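 also: pathway switched on by Shh-conditioned medium diluted 1 in 25 in low serum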
# * hit, by the source's call; ? = inconclusive; . = not tested or not shown; ! = not confirmed by another sample. Many of the other results were omitted from the sample, so hits are more common in it than they were.
SMILES,MITF inh,Hedgehog inh
N#CCS(=O)c1ccccc1 (stereo not drawn),-8,-27
O=C(CC1c2ccccc2Oc2ccccc21)Nc1ccc(Cc2ccncc2)cc1,60,.
O=C1/C(=C/c2ccc(O)cc2)SC(=S)N1CCc1ccccc1,2,.
COc1ccc(NC(=O)CC2NC(=O)NC2=O)cc1 (stereo not drawn),-1,.
Cc1cccc(-c2nnc(SCC(=O)Nc3cc(C(F)(F)F)cc(C(F)(F)F)c3)n2C)c1,43,.
Cc1ccc(S(=O)(=O)N(C)C[C@@H]2Oc3c(NC(=O)C4CCCCC4)cccc3C(=O)N([C@@H](C)CO)C[C@@H]2C)cc1,7,104*
COc1ccc([N+](=O)[O-])cc1NC(=O)COc1ccc(Cl)cc1Br,-12,.
CCN1/C(=C\C(=S)Nc2ccccc2)Sc2ccccc21,-4,-115
O=C1C(SCCO)=C(SCCO)C(=O)c2ccccc21,103*,104*
COc1ccc(C=Nc2ccc(Br)cc2)cc1,-14,69*
CC(C)CC1NC(=O)C2CCCN2C1=O (stereo not drawn),-3,7
Cc1c(S(=O)(=O)c2ccc(Cl)cc2)csc1C(=O)N(c1ccccc1)S(C)=O (stereo not drawn),25,88*
O=C(CCSc1nc2ccccc2s1)Nc1ccccc1Cl,86*,.
C=C[C@](C)(CC/C=C(\C)CC[C@H](O)C(C)(C)O)O[C@@H]1O[C@H](CO)[C@@H](O)[C@H](O)[C@H]1O,-11,-14
CC/C=C\C/C=C\C/C=C\C/C=C\C/C=C\C/C=C\CCC(=O)O,1,-32
O=C(Nc1nc(-c2ccccc2)cs1)C12CC3CC(CC(C3)C1)C2,-20,-86
CCC(Sc1nnnn1-c1ccccc1)C(=O)Nc1sc2c(c1C#N)CCCC2 (stereo not drawn),16,68*
N#Cc1cccc(CSc2nnc(SCc3cccc(C#N)c3)s2)c1,21,68*
Cc1cccc(NC(=O)c2cccc(C(=O)Nc3cccc(C)c3)c2)c1,-13,-51
CSc1sc(C(=O)/C=C/N(C)C)c(-c2ccccc2)c1C#N,-22,-8
COc1c(CC=C(C)C)c2c(c3oc(=O)c(-c4ccc(OC(C)=O)cc4)c(OC(C)=O)c13)C=CC(C)(C)O2,24,-43
CCOC(=O)Nc1cccc(NC(=O)CC2c3ccccc3Oc3ccccc32)c1,89*,.
C1=Cc2nonc2C2C=C(c3ccccc3)N=C12 (stereo not drawn),26,14
CCOC(=O)c1c(CN(CC)CC)oc2ccc(OC)cc12,-2,28
CCOC(=O)CSc1nc2cccnc2s1,8,-24
SMILES,MITF inh,Hedgehog inh
Cc1ccc(S(=O)(=O)N(C)C[C@@H]2Oc3c(NC(=O)C4CCCCC4)cccc3C(=O)N([C@@H](C)CO)C[C@H]2C)cc1,0,-16
O=C1C[C@H](c2ccccc2)Oc2c(Cc3ccccc3O)c(O)cc(O)c21,92*,-25
Cn1c(SCC(=O)c2ccc([N+](=O)[O-])cc2)nnc1-c1cc2ccccc2cc1O,40,.
O=C1/C(=C/c2c[nH]c3ccccc23)CSc2ccccc21,-8,.
CC1/C(=N/O)C[C@@H]2C[C@H]1C2(C)C (stereo partly drawn),-5,-27
C[C@@H]1CN([C@H](C)CO)C(=O)c2cc(NC(=O)c3ccncc3)ccc2O[C@H]1CN(C)Cc1ccc(Cl)c(Cl)c1,-9,.
CSc1ccccc1NC(=O)c1cc2n(n1)C(C(F)(F)F)C1CCc3ccccc3C1N2 (stereo not drawn),-2,?
CNS(=O)(=O)c1cc(-c2nnc(Nc3ccc(NC(C)=O)cc3)c3ccccc23)ccc1C,-6,.
C=C1C(=O)O[C@@H]2C=C(C)[C@@H]3CC[C@@](C)(O)[C@@H]3C[C@H]12,-1,10
Cc1cccc(OCC(=O)Nc2cccc(-c3nc4ccccc4s3)c2)c1,-14,.
Cc1ccc(S(=O)(=O)Nc2cccc3c2O[C@H](CN(C)Cc2ccc(Cl)c(Cl)c2)[C@H](C)CN([C@@H](C)CO)C3=O)cc1,9,17
C=C(C)C(=O)O[C@H]1[C@H]2C(=C)C(=O)O[C@@H]2C[C@@H](C)/C=C/C(=O)[C@](C)(O)[C@@H]1OC(C)=O,90*,-10
O=C1c2ccccc2C(=O)N1CCc1nc2ccccc2c(=O)n1-c1nc2ccccc2s1,-34,.
Cc1ccc(/C(C#N)=C/c2ccc(N(C)C)cc2)cc1,42,-88
C=C1C(=O)O[C@H]2C3=C(C)CCC[C@]3(C)C(=O)C[C@@H]12,78,76*
O=C(CCCCCN1C(=O)c2cccc3cccc(c23)C1=O)NO,71,91*
O=C1c2ccccc2C(=O)N1C(CO)C(O)c1ccccc1 (stereo not drawn),11,-21
O=C1C=CC(=C(c2ccc(O)cc2)c2ccc(O)cc2)C=C1,68,66*
COc1ccc(Cl)cc1NC(=O)Cn1cnc2sc3c(c2c1=O)CCC(C)C3 (stereo not drawn),36,.
COc1cccc([C@H]2C(C#N)=C(N)C(C#N)(C#N)C3=CCC(C)C[C@@H]32)c1 (stereo partly drawn),50,-3
C[C@@H]1CCCCO[C@@H](CN(C)S(=O)(=O)c2cccs2)[C@@H](C)CN([C@H](C)CO)C(=O)c2cc(NS(C)(=O)=O)ccc2O1,-2,67*
CC(C)NC(=O)Nc1ccc2c(c1)CC(=O)N([C@@H](C)CO)C[C@H](C)[C@@H](CN(C)C(=O)Nc1ccc3c(c1)OCO3)O2,9,21
CCc1c(O)cc(O)c2c1O[C@H](C)CC2=O,3,19
Nc1nc(Cc2ccc(F)cc2F)no1,12,-3
C=CS(=O)(=O)c1ccc(OC)c(N)c1,58,83*
SMILES,MITF inh,Hedgehog inh
C=CCn1c(-c2ccc(OC)cc2)c(C)sc1=Nc1ccc(C)cc1,18,-71
CC(C)Nc1nc(Oc2ccc(=O)[nH]n2)nc(N(C)C)n1,7,.
CCOC(=O)N1CCc2c(sc3ncn(Cc4ccc(Cl)cc4)c(=O)c23)C1,40,95*
Cc1cc(Br)cc2c1N(C)C(=O)/C2=C1\SC(=Nc2ccc(F)cc2)NC1=O,23,5
CCCOc1ccc(C2C(C(=O)Nc3ccccc3OC)=C(C)Nc3ncnn32)cc1OC (stereo not drawn),-14,.
CCOC(=O)c1c(CSc2nc(C)ccc2C#N)oc2ccc(OC(C)=O)cc12,66,100*
C[C@H]1CN([C@@H](C)CO)C(=O)Cc2cc(NC(=O)Nc3ccccc3)ccc2O[C@@H]1CN(C)Cc1ccc2c(c1)OCO2,-7,70*
CC(C)(C)C1CCc2c(sc3nc(-c4cccs4)oc(=O)c23)C1 (stereo not drawn),-11,-12
COc1cc(O)cc(/C=C/c2ccccc2)c1,-10,-23
Cn1c(N2C(=O)c3cccc4cccc(c34)C2=O)nc2ccccc21,-25,86*
CCCS(=O)(=O)/C(C#N)=C/c1sccc1Oc1ccccc1,0,22
